From PubChem BioAssay
Where “and” joins values, the source holds several entries; their conditions need not be identical. Equal entries are not always repeated. Calls of active or inactive are those of the source.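 How the source made its calls, unless noted: active means thallium flux through the channel raised or lowered by more than 3 SD from vehicle-only wells, actives on both sides; inactive means the rest.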

Tests used:
[1] = liver-stage malaria parasite growth inhibition, primary screen, cell-based, HepG2, luciferase luminescence, HepG2 viability (AID 624349; in the data active means parasite load remaining mostly below about 12%, no sharp cut-off; inactive means mostly above about 10%;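 further: 100% = mean of DMSO negative control wells on the same plate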); settings: P. berghei liver stage in HepG2, luciferase luminescence, concentration not given here; parasite load remaining: stronger effect = lower value; viability: measured here: HepG2 viability without parasites
[2] = Cy5 fluorescence interference with SSB-bound oligo, artefact control for HCV NS3 helicase inhibitor project, biochemical, NIH Clinical Collection, E. coli SSB (AID 743268; call rule not given here)
[3] = tested on: Hepatitis C virus NS3 helicase; test: HCV NS3 helicase inhibitors, primary screen, biochemical, fluorescence polarization, NIH Clinical Collection (AID 743270; call rule not given here); settings: NS3 helicase binding to Cy5-dT15 DNA, stronger effect = higher value, concentration not given here
[4] = target: Single-stranded DNA-binding protein (Escherichia coli (strain K12)) (UniProt P0AGE0); test: E. coli SSB displacement from DNA, counter-screen for HCV NS3 helicase inhibitor project, biochemical, fluorescence polarization, NIH Clinical Collection (AID 743271; in the data active means inhibition above about 28%); settings: stronger effect = higher value, concentration not given here
[5] = fluorescence interference in NS3h assay format, artefact control for HCV NS3 helicase inhibitor project, biochemical, NIH Clinical Collection (AID 743272; call rule not given here;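 further: HCV NS3 helicase with a Cy5 labelled single stranded DNA probe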); settings: fluorescence interference counterscreen, stronger effect = lower value
[6] = modulation of C. elegans fzo-1 (AID 1259413; call rule not given here;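 further: fzo-1 mutant C. elegans worms in liquid wells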); settings: C. elegans fzo-1 modulator screen, mean read-out; stronger effect = higher value
[7] = sensitizers of A549 cells to miR-34 induction, primary screen, imaging, A549 dox-inducible miR-34, nuclei and caspase counts (AID 1347080;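 active means compounds whose cell count with miR-34 switched on is under 0.7 times the count with it off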); settings: A549 miR-34 inducible, Hoechst nuclei count, 48 h
[8] = survival rescue of mitochondrial mutant cells in low glucose, primary screen, MELAS cybrids, Rieske KO mouse fibroblasts, CellTiter-Glo (AID 1508586;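 active means mean z-score across replicates of 1.96 or higher in either the MELAS or the Rieske mutant cell line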;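 further: z relative to plate mean and SD of compound and empty wells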)
F380Y = test: modulators of BK channel variants, profiling panel, selectivity assay, cell-based, U2OS BacMam, thallium flux, beta subunits (AID 1259406); settings: at 30 µM;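 further: initial slope of Thallos dye fluorescence rise after thallium is added; log ratio against the mean of 0.3% DMSO vehicle wells on the same plate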
F380Y/beta1 = test: as above; settings: at 30 µM
F380Y/beta2Delta = test: as above; settings: at 30 µM
F380Y/beta4 = test: as above; settings: at 30 µM
[9] = target: Calcium-activated potassium channel subunit alpha-1 (Homo sapiens) + Leucine-rich repeat-containing protein 26 (Homo sapiens) (UniProt Q12791+Q2I0M4); test: as above; settings: F380Y/Slo1WT/gamma1, at 30 µM
Sequence of Calcium-activated potassium channel subunit alpha-1 (Homo sapiens) + Leucine-rich repeat-containing protein 26 (Homo sapiens) (Q2I0M4 whole entry, looked up, one chain of several): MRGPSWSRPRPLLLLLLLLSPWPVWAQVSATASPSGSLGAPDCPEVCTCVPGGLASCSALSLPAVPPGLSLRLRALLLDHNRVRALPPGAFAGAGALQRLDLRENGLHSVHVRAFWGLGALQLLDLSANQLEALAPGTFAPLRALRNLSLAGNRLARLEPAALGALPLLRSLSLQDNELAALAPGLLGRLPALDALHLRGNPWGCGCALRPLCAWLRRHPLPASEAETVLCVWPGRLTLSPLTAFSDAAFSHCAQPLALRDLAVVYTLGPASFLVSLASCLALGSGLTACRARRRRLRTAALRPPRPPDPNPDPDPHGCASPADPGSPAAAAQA

R275C = test: as above; settings: at 30 µM
R275C/beta1 = test: as above; settings: at 30 µM
R275C/beta2Delta = test: as above; settings: at 30 µM
R275C/beta4 = test: as above; settings: at 30 µM
R275C/Slo1WT/beta2 = test: as above; settings: at 30 µM
[10] = stronger effect = lower value, cell number ratio, induced over uninduced
[11] = measured here: relative caspase fold change +Dox/-Dox
[12] = measured here: total cells with miR-34 induction, stronger effect = lower value
[13] = measured here: total cells without miR-34 induction
[14] = MELAS cybrid survival, CellTiter-Glo 48 h, stronger effect = higher value
[15] = Rieske KO mouse fibroblast survival, CellTiter-Glo 72 h

NC(=O)c1ncn(C2OC(CO)C(O)C2O)n1 (centres undefined)
0.486: z-score [8, 15]
1.64 and 0.871: fold change [7, 11]
151%: viability [1]
inactive: parasite load remaining [1] 36.7% | fluorescence ratio [2] 1.01 | inhibition [3] 1.36% | inhibition [4] 5.62% | fluorescence ratio [5] 1.05 | mean signal [6] 278 | fold change [7, 10] 0.987 and 0.921 | z-score [8, 14] -0.322 | log fold change Tl+ flux (F380Y) -0.0109 | log fold change Tl+ flux (F380Y/beta1) -0.00666 | log fold change Tl+ flux (F380Y/beta2Delta) -0.00987 | log fold change Tl+ flux (F380Y/beta4) 0.00318 | log fold change Tl+ flux [9] -0.0406 | log fold change Tl+ flux (R275C) 0.0183 | log fold change Tl+ flux (R275C/beta1) -0.000638 | log fold change Tl+ flux (R275C/beta2Delta) -0.0258 | log fold change Tl+ flux (R275C/beta4) -0.0315 | log fold change Tl+ flux (R275C/Slo1WT/beta2) 0.0198
10100 and 9640: cell count [7, 13]
9950 and 8880: cell count [7, 12]

COc1cc(C)c(/C=C/C(C)=C/C=C/C(C)=C/C(=O)O)c(C)c1C
100%: viability [1]
active: log fold change Tl+ flux (F380Y/beta1) 0.176 | log fold change Tl+ flux (F380Y/beta2Delta) 0.35 | log fold change Tl+ flux [9] 0.229 | log fold change Tl+ flux (R275C/beta1) 0.389 | log fold change Tl+ flux (R275C/beta2Delta) 0.261 | log fold change Tl+ flux (R275C/beta4) 0.228
10300: cell count [7, 12] | cell count [7, 13]
1.44: z-score [8, 15]
inactive: parasite load remaining [1] 45.7% | fluorescence ratio [2] 1.04 | inhibition [3] 4.09% | inhibition [4] 4.1% | fluorescence ratio [5] 1 | mean signal [6] 260 | fold change [7, 10] 0.995 | z-score [8, 14] 0.713 | log fold change Tl+ flux (F380Y) -0.0381 | log fold change Tl+ flux (F380Y/beta4) 0.0442 | log fold change Tl+ flux (R275C) -0.0134 | log fold change Tl+ flux (R275C/Slo1WT/beta2) -0.0131
2.52: fold change [7, 11]

C=CCc1ccc(O)c(-c2ccc(O)c(CC=C)c2)c1
8280 and 10100: cell count [7, 13]
1.37 and 0.714: fold change [7, 11]
0.74: z-score [8, 15]
inactive: parasite load remaining [1] 18.8% | fluorescence ratio [2] 0.94 | inhibition [3] 5.94% | inhibition [4] 5.29% | fluorescence ratio [5] 0.94 | mean signal [6] 216 | fold change [7, 10] 0.989 and 0.916 | z-score [8, 14] -0.24 | log fold change Tl+ flux (R275C) 0.0538
70.3%: viability [1]
active: log fold change Tl+ flux (F380Y) 0.306 | log fold change Tl+ flux (F380Y/beta1) 0.643 | log fold change Tl+ flux (F380Y/beta2Delta) 0.34 | log fold change Tl+ flux (F380Y/beta4) 0.501 | log fold change Tl+ flux [9] 0.418 | log fold change Tl+ flux (R275C/beta1) 0.387 | log fold change Tl+ flux (R275C/beta2Delta) 0.524 | log fold change Tl+ flux (R275C/beta4) 0.697 | log fold change Tl+ flux (R275C/Slo1WT/beta2) 0.149
8192 and 9270: cell count [7, 12]
